Screening data from PubChem.
Compounds with a hit are over-represented: about 3.4% of the library has one in this group of screens.
GBA mod – alters purified human glucocerebrosidase activity; P04062; Potency, µM; 1.1% of 48,000 active; AID 360; purified enzyme, resorufin glucoside fluorescence (screen aimed at inhibitors), 20 min; in the data active means potency below about 15 µM; inconclusive means mostly about 16 µM to 33 µM;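 further: the screen sought inhibitors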
Target sequence (P04062 whole entry, looked up): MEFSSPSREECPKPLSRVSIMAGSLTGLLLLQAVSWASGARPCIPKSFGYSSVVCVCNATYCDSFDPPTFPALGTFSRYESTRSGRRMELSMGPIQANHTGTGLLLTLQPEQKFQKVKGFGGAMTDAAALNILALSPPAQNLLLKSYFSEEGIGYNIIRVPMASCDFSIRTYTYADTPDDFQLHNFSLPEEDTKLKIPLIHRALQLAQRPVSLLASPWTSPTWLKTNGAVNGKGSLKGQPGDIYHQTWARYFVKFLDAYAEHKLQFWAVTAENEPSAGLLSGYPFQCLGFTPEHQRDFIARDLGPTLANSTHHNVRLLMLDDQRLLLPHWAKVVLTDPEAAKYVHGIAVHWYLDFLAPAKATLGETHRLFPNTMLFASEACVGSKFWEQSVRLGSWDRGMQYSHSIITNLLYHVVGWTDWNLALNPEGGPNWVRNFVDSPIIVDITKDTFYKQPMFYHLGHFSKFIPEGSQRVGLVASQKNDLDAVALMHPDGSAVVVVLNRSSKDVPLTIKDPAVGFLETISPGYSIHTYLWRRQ
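Compounds titrated against 0.2 nM normal enzyme, 30 uM resorufin beta-D-glucopyranoside substrate, citrate/phosphate buffer with taurocholate and tween-20, pH 5.9. Reaction ran 20 min at room temperature; fluorescence (Ex 548/Em 600) gave AC50.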
PK Bst – pyruvate kinase (B. stearothermophilus) modulation | purified pyruvate kinase, luminescence ATP production; ribose 5-phosphate activator present at AC10 | Potency, µM | 1.2% of 51,000 active | AID 361; in the data active means potency below about 11 µM; inconclusive means mostly about 12 µM to 25 µM;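 the screen sought inhibitors and activators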
FLuc inh – inhibitors of firefly luciferase; 2.2% of 72,000 active; P08659; Potency, µM (titrated, usually from 57.1 µM), actives largely listed as inhibitors; purified firefly luciferase, luminescence, 8 min; active means well fitted inhibition curve with a large enough effect; inconclusive means small, poorly fitted or top-dose-only effect; further: nearly all actives have a fitted effect of over 40% in size
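Titration-based qHTS; buffer 50 mM imidazole pH 7.2, 50 mM KCl, 7 mM MgCl2, 10 uM ATP, 0.01% Tween 20, 0.05% BSA; luciferase/luciferin detector mix added after compound; 8 min, ambient; luminescence.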
Numbers stand for hits; n = inactive; u = inconclusive; x = no result given; [ ] = dose if it differs, or a comment.

SMILES | GBA mod | PK Bst | FLuc inh
CCC(C)NC(=O)c1c(N)n(Cc2ccc3c(c2)OCO3)c2nc3ccccc3nc12 (stereo not drawn) | 15.1 | n | n
C1=C(c2c[nH]c3ccccc23)CCNC1 | n | x | n
CN1CCN(C(=O)COc2ccc(-c3nc4ccccc4s3)cc2)CC1 | n | 1.03 | 0.794µM
CSC([N-]/N=C/c1cccc(C)n1)=[S]=[Cu].CS[C@H]([S-])[N-]/N=C/c1cccc(C)n1 | x | x | n[11.4 µM]
C=C(C)[C@@H]1CN[C@H](C(=O)O)[C@H]1CC(=O)O | x | x | n
Cn1cc(CCC(=O)N2CCC3(CC2)OCCO3)c2ccccc21 | n | n | n
Cc1cc(NC(=O)COC(=O)c2c(C)nn(Cc3ccccc3)c2Cl)no1 | n | n | n
Cc1ccc(C2(O)CC(C)N(C)CC2C)cc1 (stereo not drawn) | n | n | n
C[C@@H]1[C@H]2C=C[C@@H]1[C@@H](c1c3ccc(=O)c(O)c-3oc3c(O)c(O)ccc13)[C@@H]2C(=O)O | x | x | n[11.4 µM]
Cc1cc(N2CCOCC2)nc2ccc(NC(=O)CCC(=O)N3CCC4(CC3)OCCO4)cc12 | 4.68 | x | 12.6µM
C=C[C@@H]1CN2CC[C@@H]1C[C@H]2[C@H](O)c1ccnc2ccccc12 | x | x | n[11.4 µM]
Nc1ccccc1C(=O)OCCOc1ccccc1 | n | u | 12.6µM
NC(N)=Nc1ccc2[nH]c3c(c2c1)C[C@]1(O)[C@@H]2Cc4ccc(O)c5c4[C@]1(CCN2CC1CC1)[C@H]3O5 | x | x | n
CCCOc1ccc2[nH]cc(C3=CCNCC3)c2n1 | x | x | 12.6µM
CC(C)NS(=O)(=O)c1ccc(OCC(=O)N2CCN(C)CC2)cc1 | x | x | n
CC[C@H](CO)NC(=O)[C@@H]1C=C2c3cccc4c3c(cn4C)C[C@@H]2N(C)C1 | x | x | n
CCOc1ccc(Br)c(C2(O)CC(C)N(C)CC2C)c1 (stereo not drawn) | n | x | 25.1µM
O=c1ccc2cc(O[C@@H]3O[C@@H](CO)[C@@H](O)[C@@H](O)[C@H]3O)c(O)cc2o1 | x | x | n[11.4 µM]
Cc1onc(-c2ccccc2Cl)c1C(=O)OCC(=O)c1ccc2c(c1)OCCO2 | n | x | 15.8µM
[O-]/[N+](=C/c1cccnc1)c1ccc(Br)cc1 | x | x | 10µM
CNc1ccc2oc(C[C@@H]3O[C@@]4(CC[C@H]3C)O[C@@H]([C@@H](C)C(=O)c3ccc[nH]3)[C@@H](C)C[C@H]4C)nc2c1C(=O)O | x | x | n
NCCc1ccc(O)cc1 | n | n | n
NNC(=O)c1ccc(O)cc1 | x | x | 12.6µM
C=CCN1CCc2cccc3c2[C@@H]1Cc1ccc(O)c(O)c1-3 | x | x | n
CC(=O)Nc1ccc(OC(=O)c2ccccc2N)cc1 | x | x | n
O=C1C[C@H]2OCCC=C3CN4CC[C@@]56c7ccccc7N1[C@@H]5[C@H]2[C@H]3C[C@@H]46 | x | x | n[11.4 µM]
CCC(C)NC(=O)c1c(N)n(CC2CCCO2)c2nc3ccccc3nc12 (stereo not drawn) | u | n | n
O=S(=O)(c1ccccc1)N1CN2CCN(C2)C1 | 13.7 | n | n
c1ccc(C[N+]23CN4CN(CN(C4)C2)C3)cc1 | x | x | n[11.4 µM]
CC(C)C[C@H]1C(=O)N2CCC[C@@H]2[C@]2(O)O[C@](NC(=O)[C@H]3C=C4c5cccc6[nH]cc(c56)C[C@H]4N(C)C3)(C(C)C)C(=O)N12 | x | x | n[11.4 µM]
